PLAP act – human PLAP activation. 96,000 compounds, 1.2% hits. P05187. purified PLAP enzyme, luminescent substrate read-out; active compounds read high. AID 696. activation fold at 20 µM; in the data active means activation fold above about 2
M1 antagonist – antagonists of rat M1 muscarinic receptor; P08482; CHO-M1 cells, Fluo-4 calcium, ACh EC80 antagonist mode; active compounds read low; 64,000 compounds, 3.4% hits; B-score at 10 µM; AID 628;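 active means calcium fluorescence response, raw or row-and-column corrected B-score, differing from the plate sample mean either way at a set confidence level, mostly lower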
Target sequence (P08482 whole entry, looked up): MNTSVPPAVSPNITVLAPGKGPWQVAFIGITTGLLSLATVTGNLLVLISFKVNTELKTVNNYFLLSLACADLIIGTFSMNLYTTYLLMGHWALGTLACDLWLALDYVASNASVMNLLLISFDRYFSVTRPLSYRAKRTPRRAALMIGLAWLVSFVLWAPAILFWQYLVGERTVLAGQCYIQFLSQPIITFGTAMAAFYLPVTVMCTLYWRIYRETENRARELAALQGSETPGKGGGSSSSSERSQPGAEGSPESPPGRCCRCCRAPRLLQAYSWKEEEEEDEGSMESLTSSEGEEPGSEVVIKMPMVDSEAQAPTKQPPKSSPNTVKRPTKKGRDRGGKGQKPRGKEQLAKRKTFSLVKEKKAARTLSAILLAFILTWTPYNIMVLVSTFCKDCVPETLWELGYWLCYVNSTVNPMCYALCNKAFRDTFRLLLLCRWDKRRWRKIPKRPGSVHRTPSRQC
M1 ag – agonists of M1 muscarinic receptor. CHO-M1 cells, Fluo-4 calcium fluorescence, agonist mode; active compounds read high. B-score at 10 µM. 64,000 compounds, 3% hits. AID 626;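 active means fluorescence rise, raw or as B-score row- and column-corrected plate score, outside the 99.7% band of its plate's samples, either direction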
Cav32 inh – inhibitors of human Cav3.2 T-type calcium channel; B-score at 10 µM; 100,000 compounds, 4% hits; AID 449739; Cav3.2-expressing cells, Fluo-4 calcium fluorescence FDSS; active compounds read low; O95180;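 active means single-dose well whose peak fluorescence ratio is a statistical outlier from its plate by either plate-standardised score or position-corrected B-score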
M1 antag conf – confirmation of rat M1 muscarinic receptor antagonists; shares compounds with M1 antagonist; CHO-M1 cells, Fluo-4 calcium, ACh EC80 antagonism; active compounds read low; calcium response (max-min fluorescence) at 10 µM; 1,700 compounds, 43% hits; AID 677;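 active means calcium response below the same-plate mean of wells given acetylcholine alone at its 80%-effect dose, minus 3 SD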;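 further: raw fluorescence intensity difference in arbitrary instrument units and not normalized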
mGluR4 antag – mGluR4 (human) activity, M1 antagonist secondary assay. shares compounds with M1 antagonist. fluorescence response (max-min) at 10 µM. CHO-mGluR4 calcium flux, Fluo-4 fluorescence, glutamate EC80; active compounds read low. 1,700 compounds, 0.9% hits;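 active means fluorescence response below the plate's average for near-maximal glutamate wells, less 3 SD of those wells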;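 further: raw unnormalized fluorescence span taken in the window right after glutamate addition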
* = called active by the depositor; x = no result given. An excerpt weighted towards active compounds, which were near 7.6% of everything screened.

SMILES | PLAP act | M1 antagonist | M1 ag | Cav32 inh | M1 antag conf | mGluR4 antag
Cn1nc(C(=O)NCc2ccccc2)c2ccccc2c1=O | 1 | -0.014 | -0.7 | 1.4 | x | x
N#Cc1c(-n2cccc2/C=N/O)sc2c1CCCC2 | 0.9 | -7* | -0.26 | x | 248* | 187
CCN1C=C(Cc2cccs2)C2=C(C1)C(c1cccs1)C(C#N)=C(N)O2 (stereo not drawn) | 1 | -3.8* | 2.8 | -0.00089 | 514 | 170*
COC(=O)c1ccc(OCCN2C3=NCCN3c3ccccc32)cc1 | 1.7 | -9* | -0.32 | 0.19 | 440* | 241
CSC1=Nc2sc3c(c2C2=NCCN12)CC(C)(C)OC3 | x | -4.6* | 0.48 | x | 420 | 178
CCOC(=O)N1CCN(C(=O)c2ccc3c(=O)n(CCOC)c(=O)[nH]c3c2)CC1 | 1.4 | -2.1* | 0.27 | x | 482 | 207
CCOC(=O)c1[nH]c2ccc(OC)cc2c1NC(=O)CCN1CCCC(C)C1 (stereo not drawn) | 1.2 | -3.6* | 0.15 | -0.008 | 370* | 242
CC1(C)Cc2nc3oc4c(N5CCOCC5)ncnc4c3cc2CO1 | 1.2 | x | x | 1.2 | x | x
CCOc1ccc(C(=O)CN2CCN(S(=O)(=O)c3ccc(OC)cc3)CC2)cc1 | 1.4 | 0.9 | -0.13 | -0.17 | x | x
CCn1c(SCC(=O)N2CCN(c3ccc(F)cc3)CC2)nc2ccccc2c1=O | 1.1 | 0.21 | 1.6 | 0.93 | x | x
Cc1ccsc1C(=O)Nc1ccccc1N1CCOCC1 | 1.1 | x | x | -0.034 | x | x
O=C(Nc1cccc(Cl)c1)ON=C1c2ccccc2-c2ccccc21 | 1.2 | x | x | -0.091 | x | x
O=C(Nc1nnc(-c2ccccc2Cl)o1)c1ccco1 | 0.9 | 0.73 | 1.7 | 1.2 | x | x
C#CCCOC(=O)N1C2=NC(C(=O)OC)=C(C(=O)OC)[C@@H]3N(C)c4ccccc4[C@]23C[C@H]1CO | x | x | x | 0.27 | x | x
CCOC(=O)c1cc(C)n(Cc2ccc(OCC)c(OC)c2)c1C | 1.9 | x | x | -1.8 | x | x
Cc1cc(C)n(-c2nncn2/N=C/c2ccccc2F)n1 | 1 | -3.3* | -1 | 1 | 576 | 233
CS(=O)(=O)N(CCc1ccccc1)CC(=O)N1CCc2ccccc2C1 | 1.5 | -0.27 | 0.33 | -0.49 | x | x
CCc1ccc2nc(NC(=O)CCCc3cccs3)sc2c1 | 0.9 | x | x | x | x | x
COc1ccc(C(c2nnnn2CC2CCCO2)N2CCC(C(N)=O)CC2)cc1 (stereo not drawn) | x | x | x | -1.7 | x | x
CCn1c(COc2ccccc2)nnc1SCC(=O)CC(=O)Nc1ccccc1OC | 1.4 | 0.049 | -0.031 | -0.18 | x | x
COc1ccc(C2CC(=O)c3cnc(N4CCN(Cc5ccccc5)CC4)nc3C2)cc1 (stereo not drawn) | 1.5 | -0.1 | -0.41 | -0.61 | x | x
C(=N\c1nc2ccccc2n1CCN1CCCCC1)/c1cccs1 | 1.2 | -0.039 | 0.39 | 0.21 | x | x
CCOC(=O)CNC(=O)C(CC(C)C)NC(=O)C1CCCCC1 (stereo not drawn) | 1.3 | x | x | 0.97 | x | x
CCN(CC)CCOC(=O)c1cccc(Br)c1 | 1 | -4.4* | 0.17 | 0.99 | 472* | 267
Cc1cc(C)n(S(=O)(=O)c2ccc(C(C)(C)C)cc2)n1 | 0.9 | -8.7* | -0.11 | -3.2 | 20* | 246
SMILES | PLAP act | M1 antagonist | M1 ag | Cav32 inh | M1 antag conf | mGluR4 antag
Cc1onc(-c2ccccc2Cl)c1C(=O)Nc1nnc(Cc2ccc(Cl)cc2)s1 | 1.3 | x | x | 0.84 | x | x
CCc1cccc(C)c1N(C(=O)Cn1c(COC)nc2ccccc21)C(C)COC (stereo not drawn) | 1.7 | x | x | -0.5 | x | x
Cc1ccc(NC(=O)c2noc3c2CCc2ccccc2-3)cc1 | 0.8 | x | x | 0.49 | x | x
CCn1c(CNc2ccccc2Cl)nnc1SCC(=O)OC1CCCCC1 | 1.4 | -4.7* | 0.55 | -4.5* | 370* | 220
Cc1ccc(C)c(S(=O)(=O)N/N=C2/CCCc3ccccc32)c1 | 1 | x | x | -4 | x | x
CCCc1nc2ccccc2c(=O)n1/N=C/c1ccccc1O | 1.3 | -0.032 | 0.19 | -0.56 | x | x
Cc1c(N(C)C)nc2ccccc2c1N | 0.8 | -2.3* | 0.025 | 1.6 | 610 | 231
Cc1cccc(Nc2ccccc2C(=O)OCC(=O)N2CCOCC2)c1C | 1.4 | -4.2* | 1 | -0.053 | 531 | 205
CCC1CCCCN1CCNC(=O)C1CCN(S(=O)(=O)c2c(C)noc2C)CC1 (stereo not drawn) | 1.8 | -12* | 0.076 | -1.1 | 385* | 179
COC(=O)c1ccccc1NC(=O)CN1CCC(n2nnc3cc(C(F)(F)F)ccc32)CC1 | 1.4 | x | x | x | x | x
O=C(C1CCCO1)N1CCN(c2c3c(nc4cc(-c5ccc(F)cc5)nn24)CCC3)CC1 (stereo not drawn) | 1 | -3.6* | 1.2 | 0.08 | 661 | 243
CC(=O)Nc1ccc(SC(C)C(=O)NC(N)=O)cc1 (stereo not drawn) | 0.9 | x | x | 0.68 | x | x
CN(CCNC(=O)c1cc2c(=O)n(C)c3ccccc3c2n1C)Cc1ccccc1 | 1.8 | -3.8* | 0.56 | 0.94 | 512 | 208
Cc1ccc(N2C(=O)C(Cl)=C(Nc3c(C)n(C)n(-c4ccccc4)c3=O)C2=O)cc1 | 1.3 | -5.7* | 0.098 | 1.1 | 133* | 265
CCCc1cc(=O)n2[nH]c(-c3ccc(OC)cc3)nc2n1 | 0.8 | x | x | -0.36 | x | x
CCOCCCN(C(=O)Cn1nnc2ccccc21)C(C(=O)NCc1ccco1)c1ccncc1 (stereo not drawn) | 1.4 | -0.19 | -0.87 | 0.049 | x | x
CC(Cc1cccs1)NC(=O)Nc1ccccc1 (stereo not drawn) | 0.8 | -3.2* | 0.13 | 0.42 | 588 | 188
COc1ccc(C2CC(=O)C(C=NCCN3CCN(C(C)=O)CC3)=C(O)C2)cc1OC (stereo not drawn) | 1 | -0.22 | 0.2 | x | x | x
CC1CCCN(CCC(=O)c2ccc(Br)cc2)C1 (stereo not drawn) | 0.9 | -4.5* | -0.38 | 1.1 | 500 | 215
COc1ccc(C2CC(C(F)(F)F)n3ncc(C(=O)O)c3N2)cc1OC (stereo not drawn) | 1.1 | -3.1* | -0.15 | 0.076 | 627 | 246
CCC(=Nc1ccc(Cc2ccncc2)cc1)c1c(O)n(C)c(=O)n(C)c1=O | 1 | -2.9* | 7.7 | 0.36 | 548* | 224
Cn1c(SCC(=O)c2cc3ccccc3o2)nnc1-c1ccccc1 | 1.3 | -2* | -0.055 | 0.23 | 680 | 261
O=C(CSc1nnc(-c2ccco2)n1Cc1ccccc1)c1ccccc1 | 1.6 | -2* | 0.049 | -3.6 | 515 | 226
O=C1CC(N2CCN(c3ccc(S(=O)(=O)N4CCOCC4)cc3)CC2)C(=O)N1Cc1ccccc1 (stereo not drawn) | 1.1 | -3.4* | 0.26 | 1.8 | 607* | 186
CCC(O)CNc1nc(SC)nc2sc3c(c12)CCN(C)C3 (stereo not drawn) | x | -4.3* | 0.0092 | 0.08 | 154* | 197
O=C(NCCc1ccccc1)C1CCCN1C(=O)Nc1ccc(F)cc1 (stereo not drawn) | 0.9 | 0.92 | 0.72 | 0.99 | x | x
Cn1c(COc2ccc3ccccc3c2)nnc1SCC(N)=O | 0.9 | -0.16* | -0.32 | 1.2 | 516 | 171

Source: PubChem BioAssay (several laboratories)
